Compound activity as filed in PubChem.
ALDH1A1 block – qHTS Assay for Inhibitors of Aldehyde Dehydrogenase 1 (ALDH1A1); Aldehyde dehydrogenase 1A1 (Homo sapiens), P00352; Purified ALDH1A1, NADH fluorescence, propionaldehyde substrate; Potency, µM (highest dose often 75.3 µM), most hits filed as inhibitors; 220,000 tested, 7.3% active; AID 1030, 2008
JMJD2E inh – qHTS Assay for Inhibitors of Human Jumonji Domain Containing 2E (JMJD2E); JMJD2E catalytic domain, FDH-coupled NADH fluorescence (FDH is formaldehyde dehydrogenase); 230,000 tested, 1.6% active; Potency, µM (highest dose often 57.1 µM), actives largely listed as inhibitors; Lysine-specific demethylase 4E (Homo sapiens), B2RXH2; also: nearly all actives have a fitted effect of over 50% in size
Target sequence (B2RXH2 1-337 limits assumed): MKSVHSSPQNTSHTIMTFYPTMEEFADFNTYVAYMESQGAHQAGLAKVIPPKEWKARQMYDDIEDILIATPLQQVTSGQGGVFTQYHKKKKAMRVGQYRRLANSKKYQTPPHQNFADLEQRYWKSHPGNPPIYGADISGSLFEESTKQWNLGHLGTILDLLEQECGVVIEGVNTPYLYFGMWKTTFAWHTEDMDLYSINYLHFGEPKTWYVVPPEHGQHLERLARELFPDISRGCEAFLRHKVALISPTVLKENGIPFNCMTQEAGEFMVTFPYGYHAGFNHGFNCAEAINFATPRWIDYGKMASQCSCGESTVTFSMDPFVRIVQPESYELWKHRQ
HPGD block – qHTS Assay for Inhibitors of HPGD (15-Hydroxyprostaglandin Dehydrogenase); 15-hydroxyprostaglandin dehydrogenase [NAD(+)] (Homo sapiens), P15428; purified HPGD, NADH fluorescence kinetic, PGE2 substrate; Potency, µM, hits mostly inhibitors; 150,000 tested, 4.3% active; AID 894, 2007
Target sequence (P15428 whole entry, looked up): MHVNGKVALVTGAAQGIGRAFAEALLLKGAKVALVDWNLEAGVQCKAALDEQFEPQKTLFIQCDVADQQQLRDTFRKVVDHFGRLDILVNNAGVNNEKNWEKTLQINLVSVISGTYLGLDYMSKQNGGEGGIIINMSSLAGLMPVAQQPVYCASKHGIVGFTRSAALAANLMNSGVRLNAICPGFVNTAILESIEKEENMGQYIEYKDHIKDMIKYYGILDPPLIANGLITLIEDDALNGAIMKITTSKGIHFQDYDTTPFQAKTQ
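NADH formation kinetics: reaction with 30 uM PGE2 and 1 mM NAD+ (final), 20 nM enzyme, Tris-HCl pH 8 with Tween 20, after 15 min compound preincubation at room temperature. Fluorescence change, last versus first of five reads.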
PNC inhibitor – High Content Assay for Compounds that inhibit the Assembly of the Perinucleolar Compartment | PC3M PTB-GFP, PNC prevalence imaging, 16 h; active compounds read low | activity change (PNC), negative = inhibition, % at 10 µM | 140,000 tested, 3.1% active | AID 2417, 2010;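 active = readout at or below -70, meaning at least 70% loss of cells showing the perinucleolar compartment, a nuclear body marking cancer cells; inconclusive = readout between -30 and a set limit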
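PC3M cells stably expressing PTB-GFP, 750–1000 cells/well, treated 16 h at 37 °C with compound (23 nl of library stock), in duplicate. After paraformaldehyde fixation and Hoechst stain, imaged at 20x; PNC prevalence scored by image analysis.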
Numbers stand for hits; – = inactive; ? = inconclusive; · = not tested or not shown; ! = not confirmed by another sample; [ ] = remark or other dose. Only some compounds are listed: those with a hit (about 11% of all), similar ones and a draw of the others. Unless noted, calls follow the shape of the dose curve; as a rule, active = well fitted inhibition curve with a large enough effect (not every such curve was filed as active); inconclusive = small, poorly fitted or top-dose-only effect, or another doubt; inactive = no such curve, though single readings can be large or run the other way.

SMILES	ALDH1A1 block	JMJD2E inh	HPGD block	PNC inhibitor
O=C(NCC1(c2ccccc2)CCOCC1)c1cccs1	–	–	·	·
Cc1cc(C(=O)NCc2ccco2)cs1	?	–	16µM	?
O=C(N/N=C/c1sc2ccccc2c1O)c1ccccc1	?	22.4µM	–	?
COc1ccccc1-c1nnc(SCC(=O)NCc2cccs2)n1N	–	–	·	·
CS[C@]12C(=O)C[C@]3(C)[C@@H](CC[C@@]3(O)C(=O)CO)[C@@H]1CCC1=CC(=O)CC[C@]12C	–[13.5 µM]	·	–	·
O=C(COC(=O)c1c2c(nc3ccccc13)CCCCC2)c1ccc(Cl)s1	–	–	–	–
COc1ccc(Oc2ncc3nc(C)c(=O)n(C)c3n2)cc1	–	·	–	·
CC(C)NC[C@@H](O)COc1ccc(CCOCC2CC2)cc1	–	–	–	·
CCN(CC)c1ccc(/C=N/Nc2ccc(C)cc2)c(O)c1	10µM	?	32µM	–
OCCC1CN(Cc2nc3ccccc3s2)CCN1CCc1ccccc1 (configuration not stated)	?	–	·	·
Cc1cnc(C(=O)Nc2cccc(-c3nnc4n3CCCCC4)c2)cn1	–	–	13µM	–
COc1ccc(-n2nc(C(=O)NCC(=O)N3CCN(c4ccccn4)CC3)c3ccccc3c2=O)cc1	28.2µM	?	?	–
COc1cccc(N2CCN(CC(=O)Nc3ccc(SC(F)F)cc3)CC2)c1	–	–	·	–
O=C(c1cnn2c(C(F)(F)F)cc(-c3ccc(Br)cc3)nc12)N1CCOCC1	–	–	?	?
O=C(Nc1ccc(-c2cn3ccsc3n2)cc1)C1COc2ccccc2O1 (configuration not stated)	–	–	–	-94.5
COc1ccc2c(=O)c3c(=O)n(Cc4ccco4)c(-c4ccco4)nc3oc2c1	?	?	22µM	–
O=C(O)CCSCc1ccccc1	–[13.5 µM]	·	–	·
CCOc1ncccc1C(=O)OCC(=O)c1cccc(Br)c1	–	–	·	·
CCOC(=O)c1cc(-c2ccc(C#N)cc2)nc2c1c(C)nn2CCC#N	?	?	?	-111
CC1Cc2ccccc2N1C(=O)CSc1nnc(CNc2ccccc2)o1 (configuration not stated)	25.1µM	–	–	?
CCCC(C)NC1=NCCCCC1 (configuration not stated)	–	–	–	–
O=C(N/N=C(\CC(=O)c1cccs1)C(F)(F)F)c1cccnc1	20µM	?	·	·
CCN1C(=O)c2cccc3c(NC(=O)c4cccc(N5C(=O)CCC5=O)c4)ccc1c23	2µM	–	–	–
CCn1cc(Br)c(C(=O)Nc2ccc(F)c(Cl)c2)n1	–	–	–	?
CCN(C(=O)CSc1nc2nc(C)cc(C)n2n1)c1ccccc1	?	–	14µM	–
SMILES	ALDH1A1 block	JMJD2E inh	HPGD block	PNC inhibitor
Cc1cc(C)c2[nH]c(O)c(N=NC(=S)NCC3CCCO3)c2c1 (configuration not stated)	0.079µM	–	–	–
Cc1ccccc1N=C1c2ccccc2C(=O)C1[N+](=O)[O-] (configuration not stated)	–	–	·	·
CNc1ccccc1C(=O)OC	·	22µM	·	·
CCS(=O)(=O)N1Cc2ccccc2CC1C(=O)Nc1nc(C)cs1 (configuration not stated)	–	–	·	·
Cc1cccc(Cn2c(O)c(N=NC(=S)Nc3ccccc3F)c3ccccc32)c1	?	–	·	·
Cc1occc1C(=O)NNC(=O)c1ccccc1Br	–	–	–	–
O=C(CSc1ncn(-c2ccccc2)n1)Nc1ccc2c(c1)OCCO2	?	–	–	-86
CC(=O)c1cnc2nc(C)nn2c1C	–	–	–	–
CCC(=O)Nc1ccc(NC(=O)CSc2nnnn2-c2ccc3c(c2)OCCO3)cc1	–	–	·	·
COc1ccc(/C=N/NC(=O)CN2CCSCC2)cc1C	10µM	–	–	–
CCN(CC)CCn1c(=S)[nH]c2ccc(Br)cc2c1=O	–	–	·	·
Cn1ncc(Cl)c1C(=O)N1CCN(C(=O)c2ccco2)CC1	–	–	·	·
O=C(Cn1nnc(-c2ccc(OCc3ccccc3F)cc2)n1)N1CCOCC1	–	–	–	-102
Cc1noc(C)c1C(=O)N1CCN(c2ccc(OCc3ccccc3)cc2)CC1	·	–	·	·
Cn1c(=O)c2c(nc(C(=N)SCC(=O)O)n2C)n(C)c1=O	–[13.5 µM]	·	–	·
O=c1[nH]c2cc(C(F)(F)F)c(N3CCOCC3)cc2n(CP(=O)(O)O)c1=O	–	·	–	·
CCCCN(CC)S(=O)(=O)c1ccc(C(=O)Nc2nnc(-c3cccs3)o2)cc1	?	25µM	–	–
O=C1c2c(O)ccc(O)c2C(=O)c2c(NCCNCCO)ccc(NCCNCCO)c21	?	22µM!	–	·
C(/C=C\c1ccccc1)=Nc1ccc2c(c1)Cc1ccccc1-2	?	·	–	·
COC(=O)C(NC(=O)c1ccccc1)(Nc1nc(C)cs1)C(F)(F)F (configuration not stated)	–	–	·	–
COc1ccc(-c2nc3c(c4c2C[C@H](c2ccccc2)OC4)CN(S(=O)(=O)c2ccc(NC(C)=O)cc2)CC3)c(C)c1	0.45µM	–[11.4 µM]	–	·
Cc1ccc(N(CC(=O)NC2CCCCC2)C(=O)Cn2nnc(-c3ccc(C)o3)n2)cc1	–	–	·	·
COc1ccc(/C=C(/C(=O)c2ccc(Cl)cc2Cl)n2cncn2)cc1	8.9µM	–	–	–
Cc1ccc(O)c(C(=O)CC(=O)c2cccc(F)c2)c1	–	?	22µM	?
O=C(Cc1noc2ccccc12)NNC(=S)Nc1ccc(Cl)cc1	25µM	?	·	·
SMILES	ALDH1A1 block	JMJD2E inh	HPGD block	PNC inhibitor
COc1ccccc1CNCCCCCCNCCCCCCCCNCCCCCCNCc1ccccc1OC	–	–	–	·
COc1cc(NCCC(=O)O)c2ncccc2c1	–[13.5 µM]	·	–	·
Cc1nc(-c2ccc(C(=O)N3CCCC3)cc2)cs1	25.1µM	–	·	·
Cc1[nH]c2ccccc2c1C(=O)COC(=O)c1c(-c2c(F)cccc2Cl)noc1C	–	–	–	?
C[C@@H]1CCC2C(C)(C)C3CC21CC[C@@]3(C)O (some centres not stated)	–	–	–	·
Cc1ccc(-n2c(C)cc(/C=N/NC(=O)CC3(C)OCCO3)c2C)c(C)c1	14µM	–	–	–
Oc1[nH]c2ccccc2c1N=NC(=S)NCC1CCCO1 (configuration not stated)	–	–	?	?
COC(=O)[C@@]1(Cc2ccc(F)cc2)[C@H]2c3cc(C(=O)N(C)C)n(CCc4ccc(O)c(O)c4)c3C[C@H]2CN1C(=O)c1ccccc1	–	?	?	·
Cc1cccc(CC2CC(=O)N(CCc3ccc4c(c3)OCO4)C2=O)c1 (configuration not stated)	?	–	·	·
CCOC(=O)CNC(=O)c1cc(C)oc1C	0.063µM	–	–	–
O=C1CN2CCC1C/C2=C\c1ccnc2c(Cl)cccc12 (configuration not stated)	·	–	·	·
COc1ccccc1NS(=O)(=O)c1cc(NC(=O)CNC(=O)c2ccc(C)s2)ccc1Cl	?	–	–	–
